Test results published in PubChem BioAssay AID504727 (Broad Institute, 2011).
Activity calls are given as the source filed them.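 How the source made its calls: active means fitted half-maximal concentration AC50 at or below ten times the highest valid tested dose, with signal falling as DNA is displaced (actives reach about 34 µM in these data); inconclusive means flat fit at moderate signal loss, or poor fit quality; inactive means the rest, including signal rising instead of falling.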

assay: DNA intercalators displacing acridine orange, dose response, artefact control for KSHV LANA DNA-binding inhibitor project, biochemical, fluorescence polarization, cherry-picked samples, set 2 (AID 504727); details: AC50: Acridine orange-DNA displacement; series mostly up to 35 µM

Row | Compound | AC50
1 | COc1cc2c(cc1OC)-c1cc3ccc4c(c3c[n+]1CC2)OCO4 | 32.2 µM (active)
2 | O=C(Nc1ccccc1F)c1coc(=O)c(Br)c1 | inactive
3 | COc1ccc(C2C(C(=O)c3cccs3)=C(O)C(=O)N2c2nncs2)cc1 (stereo not drawn) | 3.42 µM (active)
4 | OCCN(CCO)c1nc(N2CCCCC2)c2nc(N(CCO)CCO)nc(N3CCCCC3)c2n1 | 8.59 µM (active)
5 | COc1ccc(OC)c(NC(=O)c2nnn(Cc3ccc(Br)cc3F)c2N)c1 | inactive
6 | COc1ccc(NS(=O)(=O)c2ccc3c(c2)[C@H]2C=CC[C@H]2[C@@H](c2ccc(C(=O)O)cc2)N3)cc1 | inactive
7 | O=C(/C=N/NC(=O)c1ccc(Cl)cc1Cl)c1ccccc1 | inactive
8 | CS(=O)(=O)c1cccc(C(=O)Oc2ccccc2)c1 | inactive
9 | Cc1cc(=O)c2c([nH]1)c(C)cc1[nH]c(C)c(C)c12 | inactive
10 | O=C(O)c1ccc(NS(=O)(=O)c2ccc3c(c2)C2C=CCC2C(c2ccccc2F)N3)cc1 (stereo not drawn) | inactive
11 | COc1ccc(N=Nc2nc3ccc(Br)cc3n2C)cc1 | inactive
12 | Cc1c(Cl)cccc1NS(=O)(=O)c1ccc2c(c1)C1C=CCC1C(c1ccc(C(=O)O)cc1)N2 (stereo not drawn) | inactive
13 | CCN(CC)C(=S)SC1CCCCN(C(=O)c2ccccc2)C1=O (stereo not drawn) | inactive
14 | CC(C)N(C(=S)Nc1cccnc1)c1ccccc1 | inactive
15 | CCOc1ccc(C(C)NC(=O)c2ccccc2OCc2c(C)noc2C)cc1OCC (stereo not drawn) | inactive
16 | O=C(NC1(O)C(=O)c2ccccc2C1=O)c1c(Cl)cccc1Cl | inactive
17 | Nc1cccc(N2C(=O)c3cccc4c(N)ccc(c34)C2=O)c1 | 5.76 µM (active)
18 | CC(C)CN(C(=O)CSc1nncn1C)C1CCS(=O)(=O)C1 (stereo not drawn) | inactive
19 | CC(C)Cc1nc(SCC(=O)Nc2nnc(CC(C)C)s2)n[nH]1 | inactive

Row | Compound | AC50
20 | CC1CC(C)(C)NC(=S)N1CC(=O)N(C)Cc1ccccc1 (stereo not drawn) | inactive
21 | COc1ccc(C2(CNC(=O)CCC(=O)O)CCCC2)cc1OC | inactive
22 | COc1ccc(C(C)=O)cc1CN(C)C | inactive
23 | CC(C)(C)OC(=O)C[C@@H]1C/C=C\C[C@H](CC(=O)N(CCO)Cc2ccccc2)C(=O)N[C@@H](c2ccccc2)COC1=O | inactive
24 | CCOC(=O)C1Nc2ccccc2C2C(O)C(O)CC12 (stereo not drawn) | inactive
25 | Nc1cccc2cc(S(=O)(=O)O)ccc12 | inactive
26 | COC(=O)C1CCN(C(=O)COC(=O)Cc2c[nH]c3ccccc23)CC1 | inactive
27 | COc1cc(SC)ccc1C(=O)Nc1nc(C)cs1 | inactive
28 | Cc1ccc(OCC(=O)NC(=S)Nc2cccc(NC(=O)c3ccc(Cl)cc3Cl)c2)cc1 | inactive
29 | NC(=O)C1=NOC(CNc2ncc(C(F)(F)F)cc2Cl)C1 (stereo not drawn) | inactive
30 | COc1cc(O)c(C(C)=O)c(CC(=O)O)c1 | inactive
31 | CCN(CC)CCCC(C)n1c2nc(=O)[nH]c(=O)c-2nc2cc(Cl)ccc21 (stereo not drawn) | 0.316 µM (active)
32 | CCSc1nnc(Cc2cc(=O)[nH]c(=O)[nH]2)n1-c1ccc(F)cc1 | inactive
33 | Cc1noc(C)c1CSCC(=O)Nc1nc2c(F)cc(F)cc2s1 | inactive
34 | Cc1cc(S(=O)(=O)NC2CCN(Cc3ccccc3)CC2)c(C)cc1Cl | inactive
35 | O=C(COC(=O)c1ccc([N+](=O)[O-])o1)NCCCc1ccccc1 | inactive
36 | COc1ccc(-c2nc(C(=O)O)cs2)cc1OC | inactive
37 | Cc1c(C)n(CCC(=O)O)c2ccccc12 | inactive
38 | Cc1sc2nnn(CC(=O)N3CCN(C(=O)c4ccco4)CC3)c(=O)c2c1C | inactive
